Test results as given in PubChem BioAssay (NCI).
Several values for one entry are separate records, joined by “and”; a condition that tells them apart may be missing. Equal values may be shown once. Compounds without any hit were thinned out: in the full panel of roughly 83,000, 20% have a hit.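 Compound tested at a single concentration for 48 hours in 96-well plates; a percent growth value below 10 was scored as active.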 Activity calls are given as the source filed them.

System: CCRF-CEM leukemia
Assay: NCI-60 one-dose screen, 48 h (100 = growth as untreated, 0 = no growth, -100 = all killed)
Conditions: 10 µM unless noted
Description: Growth inhibition of the CCRF-CEM human tumor cell line is measured as a screen for anti-cancer activity. Cells are grown in 96 well plates and exposed to the test compound for 48 hours. Compounds are tested at a single concentration, which is 10^-5 M for most compounds. The reported endpoint is percent growth (GI% or GIPRCNT), where numbers from 0 - 100% represent growth inhibition, and numbers from -100% - 0 represent cell death. For example, a value of 40 represents 60% growth inhibition. A value of 0 means no net growth occurred over the course of the experiment. A value of -40 indicates 40% of cells at the beginning of the experiment died by the end of the experiment. A value of -100 means all cells are dead at the end of the experiment.
NCI-60 Human Tumor Cell Lines Screen was performed using the standard one-dose NCI protocol, which is described in more detail at https://dtp.cancer.gov/discovery_development/nci-60/default.htm.
Compounds with GIPRCNT values below 10 were considered active. Activity score was based on GIPRCNT using the following formula: […]
Score is 0 for GIPRCNT values of 100 or above, 50 for GIPRCNT values of 0, and 100 for GIPRCNT values of -100.

Structure (SMILES) | growth
[Cu+].[NH-][C@H]1C[N-]C(=O)[C@H]([C@H]2CCN=C(N)N2)[N-]C(=O)/C(=C\NC(N)=O)[N-]C(=O)[C@H](CNC(=O)C[C@@H](N)CCCN)[N-]C(=O)[C@H](CO)[N-]C1=O | 99.9% (inactive)
CCCCCCCCCCCCCCCC(=O)O[C@@H]1[C@@H](O)[C@@H](O)C([C@H](NC(=O)[C@@H]2C[C@@H](CCC)CN2C)[C@H](C)Cl)O[C@@H]1SC (stereo not given in full) | 101% (inactive)
COc1ccc(/C(C)=C(\c2ccc(OCCN3CCOCC3)cc2)c2ccc(OC(=O)C3CCCCC3)cc2)cc1 | 111% (inactive)
Cc1ccc(S(=O)(=O)OC[C@@]2(C)CC[C@]3(C)CC[C@]4(C)C(=C3C2)C=C[C@@H]2[C@@]3(C)CCCNC(C)(C)[C@@H]3CC[C@]24C)cc1 | 0.849% (active)
O=S(=O)(Nc1cc(Sc2cccc3cccnc23)c(O)c2ccccc12)c1ccc(F)cc1 | 5.42% (active)
CCN(CC)/C([O-])=c1\cccc\c1=C1\N=C(c2ccccc2)N=C1[n+]1ccc(-c2ccccc2)cc1 | 84.6% (inactive)
COc1ccccc1/C=C1\COc2ccc(O)cc2C1=O | 6.4% (active)
CCCCCCCC/C=C\CCCCCCCCOc1ccccc1CC(=O)NCC[N+]1(C)CCOCC1 | 67.5% (inactive)
COc1cc2c(cc1OCCCOC1=C=C=C(c3ccc4c(c3)c3cc(-c5ccc(OCCCOc6cc7c(cc6OC)C(=O)N6CCC[C@H]6C=N7)cc5)ccc3n4S(=O)(=O)c3ccc(C)cc3)C=C1)N=C[C@@H]1CCCN1C2=O | 40.3% (inactive)
O=C1N=c2ccccc2=C1c1sc(=S)n(C2CC(=O)N(c3ccc(Cl)cc3)C2=O)c1O (stereo not given) | 83.8% (inactive)
O=c1cc(N/N=C/c2ccc(F)cc2)c2cc(Cl)ccc2[nH]1 | -13.2% (active)
O=C(/C=C\c1ccc(Cl)c(Cl)c1)c1ccccc1 | 45.5% (inactive) and 91.1% (inactive)
Cc1c(C(=O)OCCCCOC(=O)c2c(C)n(C)c3scc[n+]23)[n+]2ccsc2n1C | 96.4% (inactive)
CN1Cn2c(ccc2C(F)(F)F)C(=O)CS1(=O)=O | 105% (inactive)
COc1cc2nc3cc([N+](=O)[O-])ccc3c(NCCNCC(C)(C)O)c2cc1OC | 0.0876% (active)
CC12CCC(C(=O)CC1=O)C2(C)C (stereo not given) | 103% (inactive) and 96.8% (inactive)
COc1ccc(-c2cc(=O)c3c(O)cc(O)cc3o2)cc1 | 94.2% (inactive) and 86.6% (inactive)
Nn1c(-c2ccc(Cl)cc2)nc2c(-c3ccc(Cl)cc3)nc3ccc(Cl)cc3c2c1=O | -15.8% (active)
CC/C(=C(/c1ccc(O)cc1)c1ccc(OCCN2CCCCCC2)cc1)c1ccc(Cl)cc1 | 20.7% (inactive)
Cc1cnc(C(=O)NNc2nc3sc4c(c3c(=O)[nH]2)C(C)CCC4)cn1 (stereo not given) | 11.8% (inactive)

Structure (SMILES) | growth
O=C1C(Nc2ccc(Cl)cc2)=C(I)C(=O)c2ncccc21 | 6.74% (active)
COc1cc(-c2nc3occn3c2-c2ccnc(NCCCNS(=O)(=O)c3ccc(O)cc3)n2)ccc1F | 75.4% (inactive)
O=C(NNc1ccccc1)C1CCCN1 (stereo not given) | 46.7% (inactive)
CCCCCCCCCCCCC[C@H](O)C[C@H](O)[C@H](C)N | 25% [1.25 µM] (inactive)
CC/C(=C(/c1ccc(Cl)cc1)c1ccc(OCCN2CCOCC2)cc1)c1ccccc1 | 83.9% (inactive)
COc1ccc(Nc2ncnc3ccc(-c4cncc(NS(C)(=O)=O)c4)cc23)cc1Cl | 6.14% (active)
COc1ccc(-c2ccccc2)cc1-c1c(Nc2cc(Cl)cc(Cl)c2O)c(=O)c1=O | 19.5% (inactive)
COc1ccc(-c2cc(-c3cc(OC)c(OC)c(OC)c3)c(C#N)c(=O)n2CCCCC(=O)O)cc1 | 85.3% (inactive)
CC(=O)/C=C/c1ccc(N(CCO)Cc2ccc(C(C)(C)C)cc2)cc1 | -47.9% [100 µM] (active)
Cc1nn(-c2nc(-c3cc4ccccc4oc3=O)cs2)c(C)c1N=Nc1ccccc1 | 105% (inactive)
COc1cc(CO)cc2cc3ccccc3nc12 | 99.1% (inactive)
COc1cc(N=Nc2ccc(O)c3ncccc23)c2ncccc2c1 | 5% (active)
C/C=C(/C)C(=O)O[C@@H]1CC(C)(C)CC2C34OC(=O)[C@@]21CC[C@@]3(C)[C@]1(C)CCC2C(C)(C)C(=O)CC[C@]2(C)C1C[C@@H]4Cl (stereo not given in full) | 98.1% (inactive)
Cc1ccc(Cc2cnc(NC(=O)c3cc(C)oc3C)s2)cc1 | 70.8% (inactive)
O=C(Nc1ccc(F)cc1)c1cc2cc(Nc3nc(-c4ccccc4)nc4ccccc34)ccc2oc1=O | 106% (inactive)
CCCCCC#CC1OC23CCCCC2C(C#N)(C(=N)O3)C1(C#N)C#N (stereo not given) | 88.4% (inactive)
COc1ccccc1/C=C/C(=O)/C=C/c1ccccc1OC | 15.5% (inactive) and 6.56% (active)
O=c1c2c([nH]c3ccccc13)CCCC2 | -32.1% (active) and 37.1% (inactive)
NC(=O)c1c(NC(=O)/C=C/c2cccs2)sc2c1CCC(=O)C2 | 10.5% (inactive)
O=C(/C=C/c1ccccc1)c1cccs1 | 82.7% (inactive)
